Data reported in the supplement of paper PMC6555819.

Experiments:
Experiment in all cases: PBM binding z-score (relative to random genomic background probes); higher = stronger binding; sequences stand for … in GC…GCGATTGACAGCGTAGAATGAAGG
[1] = test system: FXR:RXRa (NR concentration 270 nM, RXRa partner concentration 90 nM)
How it was run: (§1)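 The probes on custom Agilent 4×180K protein-binding microarrays were double-stranded, with 34-nt variable regions bearing direct-repeat seeds, single-nucleotide variants, half-site ablations and random human genomic background sequences. Incubation lasted 1 h with ligand-free nuclear receptor dimers in PBS pH 7.4, 2% milk, 0.02% Triton X-100, 1 mM DTT, 0.2 mg/mL BSA and 0.4 mg/ml salmon testes DNA. Antibodies against each partner (one per run) detected bound dimers, and fluorescence scans were regression-normalized. Binding z-scores take the random background probes as reference.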

[2] = test system: LXRa:RXRa (NR concentration 270 nM, RXRa partner concentration 90 nM)
How it was run: as §1

[3] = test system: LXRa homodimer (NR concentration 270 nM)
How it was run: as §1

[4] = test system: LXRb:RXRa (NR concentration 270 nM, RXRa partner concentration 90 nM)
How it was run: as §1

[5] = test system: LXRb homodimer (NR concentration 270 nM)
How it was run: as §1

[6] = test system: PPARa:RXRa (NR concentration 270 nM, RXRa partner concentration 90 nM)
How it was run: as §1

[7] = test system: PPARg:RXRa (NR concentration 180 nM, RXRa partner concentration 90 nM)
How it was run: as §1

[8] = test system: PPARg:RXRa 270nM:90nM, anti-RXR (NR concentration 270 nM, RXRa partner concentration 90 nM)
How it was run: as §1

[9] = test system: PPARg:RXRa 30nM:10nM, anti-RXR (NR concentration 30 nM, RXRa partner concentration 10 nM)
How it was run: as §1

[10] = test system: PPARg:RXRa 90nM:30nM, anti-RXR (NR concentration 90 nM, RXRa partner concentration 30 nM)
How it was run: as §1

[11] = test system: PPARg:RXRa DBDmut IVT, anti-RXR (DBD mutation: RXRa K156A/R161A, NR concentration 270 nM, RXRa partner concentration 90 nM)
How it was run: as §1

[12] = test system: PPARg:RXRa IVT, anti-PPARg (NR concentration 270 nM, RXRa partner concentration 90 nM)
How it was run: as §1

[13] = test system: PPARg DBDmut:RXRa IVT, anti-PPARg (DBD mutation: PPARg1 K132A/R137A, NR concentration 270 nM, RXRa partner concentration 90 nM)
How it was run: as §1

[14] = test system: PPARg DBDmut IVT, anti-PPARg (DBD mutation: PPARg1 K132A/R137A, NR concentration 270 nM)
How it was run: as §1

[15] = test system: PPARg homodimer (NR concentration 180 nM)
How it was run: as §1

[16] = test system: PXR:RXRa (NR concentration 270 nM, RXRa partner concentration 90 nM)
How it was run: as §1

[17] = test system: PXR homodimer (NR concentration 270 nM)
How it was run: as §1

[18] = test system: RARa:RXR (NR concentration 270 nM, RXRa partner concentration 90 nM)
How it was run: as §1

[19] = test system: RARa homodimer (NR concentration 270 nM)
How it was run: as §1

[20] = test system: RARb:RXRa (NR concentration 270 nM, RXRa partner concentration 90 nM)
How it was run: as §1

Sequence	PBM binding z-score [1]	PBM binding z-score [2]	PBM binding z-score [3]	PBM binding z-score [4]	PBM binding z-score [5]	PBM binding z-score [6]	PBM binding z-score [7]	PBM binding z-score [8]	PBM binding z-score [9]	PBM binding z-score [10]	PBM binding z-score [11]	PBM binding z-score [12]	PBM binding z-score [13]	PBM binding z-score [14]	PBM binding z-score [15]	PBM binding z-score [16]	PBM binding z-score [17]	PBM binding z-score [18]	PBM binding z-score [19]	PBM binding z-score [20]
ATCTATAGGTAAGACTCAGTTCAGTGAAGAACGC	0.179	0.424	0.389	0.171	0.635	0.073	0.534	0.23	0.292	0.169	1	0.562	0.789	1.3	0.365	1.49	1.21	0.627	0.874	0.432
ACTATTAGTTGAGAAGAGGGCAACCGATAGGTTG	0.199	0.323	0.0723	-0.0222	0.248	0.44	0.56	0.246	0.12	0.365	0.072	0.463	1.02	0.853	0.882	0.779	0.445	0.623	1.19	1.32
TCTCGGAGGACACGGAAGGTCAGAGCTCGACATC	2.08	1.8	1.19	1.33	-0.694	2.04	0.365	1.4	2.23	1.53	1.04	1.13	-0.462	-0.403	1.27	2.53	0.114	2.45	-0.138	3.44
TCTTGTAGATCAGCAGATTAAGAAAGCTGGCCAA	-0.0778	-0.0855	-0.478	-0.134	-0.494	0.385	-0.628	0.95	2.75	1.92	1.64	-0.0378	-0.256	0.452	-0.374	-0.148	-0.568	-0.157	0.205	-0.229
GCTGCTAGGTCAACTGATGGTCAGCAAAAGCTCG	4.32	3.25	0.157	2.12	0.113	3.81	2.95	3.41	0.384	2.37	4.86	3.95	-0.344	0.121	1.67	1.68	-0.304	2.93	0.266	4.52
CGAAGTAGGTCATCCAGGACAGTGAATACATTGA	4.86	3.19	1.2	2.64	0.447	5.16	8.31	7.05	4.99	6.9	8.36	8.63	3.1	2.28	2.17	2.56	1.49	3.08	0.771	3.82
CCTACTGGACCATTCAGAGGTCATTGATCATATG	3.05	4.64	6.93	3.96	1.41	3.7	0.988	2.16	0.466	1.38	2.24	1.98	0.483	0.13	3.36	4.92	3.43	4.69	1.66	2.8
TCTGCTAGGTCAGTTGGTCAGTTAACGAGCTGCC	0.865	0.257	-0.414	0.323	0.405	1.37	0.334	1.33	0.985	1.08	2.93	2.98	1.52	0.61	0.428	-0.000879	-0.602	0.398	-1.15	3.3
GATACAGGGTCAGCCAGAGGCCAGAGTATGGAAA	4.61	2.94	-0.284	2.56	-0.975	4.69	4.13	3.7	0.98	2.28	1.1	2.63	0.315	-0.142	2.32	3.4	-0.204	4.58	0.402	4.19
GGAACGAGGGCAAGTTAATAGCAGAGTTTGATGG	0.629	0.178	-0.0244	0.334	-0.49	1.53	1.14	0.86	0.37	0.378	3.46	2.52	0.284	-0.167	0.47	0.548	0.977	0.427	-0.189	2.26
CGAACTAGGTCAAGGTCAGTGAATCTCCGCACGC	4.73	3.81	1.23	2.95	0.0681	5.17	8.71	6.93	4.44	7.24	7.95	8.28	1.6	0.259	3.84	3.45	1.03	3.61	1.62	4.86
CCTTACGGGTCAAGGTTATAGCGCGGGTGGTACG	5.55	3.66	0.129	2.75	0.134	5.04	4.54	4.41	1.73	3.35	2.04	3.57	-0.278	0.175	1.9	3.27	-0.0779	3.94	0.367	4.29
CCTATTAGTTAACCATAAGGGCAACCGAAGCTCG	0.323	0.341	0.429	0.249	0.486	0.386	0.374	0.215	0.166	0.0193	0.296	0.65	0.701	0.763	1.71	0.409	0.723	0.812	1.42	1.41
GCTAGTTGGTCAGTAAAAGGTCAGACACCGGTCG	1.99	3.15	2.83	2.74	0.106	3.24	1.79	3.25	1.03	2.7	0.754	1.67	-0.192	0.136	3.21	3.35	0.554	4.17	0.966	3.71
CTCGAAAGGTCGGTTGAGGTGATTATACGGATAA	2.6	1.84	-0.0507	1.68	-0.13	2.79	0.571	1.14	0.341	0.688	0.246	0.642	0.351	0.785	1.2	3.74	0.3	2.2	0.287	2.85
TCTTATAGATCAAAGGTTAAGAAAGCCGAAGCCT	2.06	2.39	0.368	2.31	-0.12	4.55	7.79	7.92	7.61	9.15	2.07	3.14	0.659	0.755	2.4	2.41	0.154	3.82	0.262	2.06
CCGAGTAGATTATGGGGCATTCAGGCAACGGTGA	0.0957	-0.0855	-0.262	0.275	-0.645	0.18	0.487	0.839	0.0845	0.412	0.855	1	-0.628	-0.679	0.156	-0.457	0.0578	-0.525	-0.197	0.0647
CAAACTAGGTCAAGGTCATAGTCGGTTTGTGCCA	6.58	5.31	3.83	4.11	1.07	5.92	9.25	7.76	6.24	8	8.52	8.68	4.59	1.94	4.4	5.2	2.73	5.56	1.31	4.97
TCTTGTAGATCAGCAGGTAAAGAAAGCTGGCCAA	0.051	0.0639	-0.443	-0.119	-0.519	0.422	-0.331	0.955	2.5	1.69	1.27	0.386	-0.0476	-0.531	-0.175	-0.0594	-0.358	0.111	0.0298	-0.482
TCGAGTAGATTACCAATGGGGCATTCAGCTTTCT	-0.309	-0.307	-0.306	0.0449	-0.399	-0.126	-0.221	-0.0351	0.935	0.435	0.795	-0.396	-0.19	-0.114	-0.291	-0.345	-0.382	-0.208	-0.677	-0.295
CCGACTGGGGCATAAAGTTACCATAAGCCAGCCC	-0.335	-0.54	-0.298	-0.42	-1.15	0.0732	0.855	0.803	-0.215	0.313	2.19	1.79	-0.543	-1.06	-0.724	-0.621	-0.245	-0.613	-0.145	0.149
TCATATAGATAAAAGGTGAAAGTCGGTGTGGTAA	1.52	1.57	0.231	1.67	-0.152	3.28	3.63	5.16	5.42	5.56	3.23	2.25	0.674	0.805	1.56	1.12	0.535	1.83	1.65	1.73
TCATATAGGTAATGCAGGTGAAAGTCGGCATCTA	0.698	0.973	0.228	0.199	-0.224	2.23	1.65	2.58	3.86	2.86	4.18	4.3	0.872	1.17	0.782	0.415	0.211	0.602	0.52	0.41
CCGACTGGGGCATAAGGATACCATAAGCCAGCCC	-0.174	-0.373	-0.612	-0.813	-1.53	-0.0359	1.29	1.46	0.0303	0.707	2.56	1.93	-0.873	-1.29	-0.477	-0.797	-0.877	-0.463	0.0261	0.0537
TCTCGGAGGACACGATGGTCAGAGCTTTCCAGAG	0.101	-0.284	-0.822	-0.381	-1.39	-0.0198	-0.18	0.7	1.73	1.07	1.01	-0.167	-0.797	-0.992	-1.04	-0.421	-0.66	-0.201	-0.829	1.51
CCTACTGGGCCACGGAAGGTCATTGATTCAGTGA	1.94	2.96	2.27	2.25	-0.194	3.5	3.4	3.37	1.05	2.35	4.56	5.51	-0.609	-0.824	1.7	3.57	0.303	3.15	0.0822	3
TCTCGGAGGACACGAAGGTCAGAGGTTTCCAGAG	1.53	1.38	0.357	1.1	-0.91	2.12	0.856	2.22	2.35	2.2	1.38	1.27	-0.769	-0.978	1.73	2.39	1.24	2.75	0.0674	3.42
CTCGAGAGGTCGTGCTCAGGTGAGTATACCAAAC	3.66	2.94	-0.247	3.32	-0.109	4.28	1.58	2.21	0.228	1.11	0.51	1.53	-0.297	-0.226	0.544	3.09	0.214	3.6	-0.876	2.79
